The source of these data is PubChem BioAssay (NCI).

The panel holds about 83,000 compounds, 20% with a hit somewhere; the sample as a whole holds those more often.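 Step 1: grow cells in 96-well plates. Step 2: add test compound at a single concentration. Step 3: incubate 48 h. Step 4: record percent growth.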 Active and inactive are the calls of the source. Rule for the calls: active = growth percent below 10; inactive = the rest.

In the first experiment the test system is OVCAR-4 ovarian. Put plainly: NCI-60 one-dose screen, 48 h (100 = growth as untreated, 0 = no growth, -100 = all killed). To be noted: 10 µM unless noted.
As for `COc1cc(NC(=O)NCc2ccco2)ccc1-c1ccc(NC(=O)NCc2ccco2)cc1OC`, the growth was 60.9% (inactive).
For the compound `COc1cnc2c(c1)C(=O)c1c-2n(CCCN2CCC(O)CC2)c(=O)c2cc(F)ccc12`, the growth is -0.215% (active).
On the same count and under the same terms, the same measure for `CCOC(=O)C1=CCC(n2cc(C)c(=O)[nH]c2=O)O1` (stereo not drawn): 105% (inactive); for `CCSc1nc(Nc2ccc(S(=O)(=O)Nc3ccon3)cc2)c(C#N)c(-c2cccc(Br)c2)n1`: 103% (inactive); for `C[C@H]1O[C@@H](O[C@H]2[C@@H](O)C[C@H](O[C@H]3[C@@H](O)C[C@H](O[C@H]4CC[C@]5(C)C6C[C@@H](O)[C@]7(C)[C@@H](C8=CC(=O)OC8)CC[C@]7(O)C6CC[C@@H]5C4)O[C@@H]3C)O[C@@H]2C)C[C@H](O)[C@@H]1O` (stereo partly drawn): -29.6% (active).
With `Cc1ccc(NC(=O)c2sc3nc4c(cc3c2N)C(=O)CCC4)cc1`, the growth is 106% (inactive).
For `COc1ccc(-c2nnc3c4[nH]cnc4ncn23)c(OC)c1`, the growth is 36.8% (inactive).
With `Cc1ccc(N/N=C(/C(=O)c2ccc(Cl)cc2)c2nc(C)cc(=O)[nH]2)cc1`, the growth was 116% (inactive).
For the compound `Cc1ccc(/C=C/C(=O)c2ccc(F)cc2)s1`, the growth was 81.2% (inactive).
Take `CNNc1ncnc2c1cnn2-c1ccc(S(N)(=O)=O)cc1`: the growth was 106% (inactive).
For `OC(c1cc(-c2cccc(Cl)c2)nc2ccccc12)C1CCCCN1` (stereo not drawn), the growth was -7.1% (active).
Still for that read-out and setting: then `COc1ccc2c(c1)sc1nc(-c3ccc(Br)cc3)cn12`, with 100% (inactive); and `COc1ccccc1NC(=O)c1sc2nc3c(cc2c1N)C(=O)CCC3`, with 91.4% (inactive).
`N#CC(C#N)C(C#N)C#N`: the growth is 98.6% (inactive).
As for `COc1ccc(C2=NN(C(C)=O)C(c3c(C)nn(-c4ccccc4)c3N3CCOCC3)C2)cc1` (stereo not drawn), the growth is 89.5% (inactive).
Turning to `CCSc1nc(-c2ccco2)n2nc(-c3ccco3)cc2n1`, the growth is 65.9% (inactive).
On the same count and under the same terms, the same measure for `O=C(Nc1ccc2c(c1)C(=O)c1ccccc1-2)c1ccccc1`: 15.9% (inactive).
Take `CN(C)c1ccc(-c2nc3ncc(Br)cc3o2)cc1`: the growth was 113% (inactive).
Take `c1ccc(COc2ccc(Nc3ncnc4c3cnn4-c3ccccc3)cc2)cc1`: the growth was 91.3% (inactive).
Still for that read-out and setting: the same measure for `Cc1ccccc1NC(=O)N/C(N)=N/c1nc2ccccc2s1`: 65% (inactive).
Regarding `Cc1ccc(C2=NNC(c3sc(Cl)nc3Cl)C2)cc1` (stereo not drawn), the growth is 84.7% (inactive).
For `N#Cc1ccccc1C#Cc1ccccc1C#Cc1ccc(OCCCCCCOc2ccc(C#Cc3ccccc3C#Cc3ccccc3C#N)cc2)cc1`, the growth is 107% (inactive).
On the same count and under the same terms, the same measure for `C=CCN(/C=C/CN(CC=C)CC=C)CC=C`: 91.7% (inactive); for `C[C@@H]1CN(c2nc3c(cc2F)c(=O)c(C(=O)O)cn3C(C)(C)C)C[C@H](C)N1`: 104% (inactive).
As for `CCN(CC)c1ccc(N=C2C=CC(=O)C=C2NC(C)=O)cc1`, the growth is 104% (inactive).
Still for that read-out and setting: the same measure for `COc1ccc(NS(=O)(=O)N2CCCCC2)cc1`: 125% (inactive).
Turning to `COc1cc(/C=C2\CN(S(=O)(=O)c3ccc(C)cc3)C/C(=C\c3cc(CN4CCOCC4)c(O)c(OC)c3)C2=O)cc(CN2CCOCC2)c1O`, the growth is 24.8% (inactive).
With `Cc1ccc(C2=Nc3c(ccc4c(C)c(C)c(=O)oc34)OC2)cc1`, the growth was 116% (inactive).
As for `NC(=O)c1cc(Cl)ccc1NC(=O)c1ccccc1-c1ccccc1`, the growth is 48.3% (inactive).
Same read-out and setting: the same measure for `CC12CCC3C(=CCc4cc(O)ccc43)C1CCC2=O` (stereo not drawn): 107% (inactive); for `CCOC(=O)OCC(=O)[C@@]1(O)CC[C@H]2[C@@H]3CCC4=CC(=O)CC[C@]4(C)[C@H]3[C@@H](O)C[C@@]21C`: 104% (inactive).
On to `O=C1NCCc2c1noc2-c1ccccc1`, for which the growth is 114% (inactive).
For `O=C1C=CC(=O)N1c1ccccc1N1C(=O)C=CC1=O`, the growth was 116% (inactive).
Regarding `Cc1cnc2nc(-c3ccc(N(C)C)cc3)cn2c1`, the growth was 118% (inactive).
On the same count and under the same terms, the same measure for `Cc1n(Cc2ccc3ccccc3c2)c2ccccc2[n+]1Cc1ccc2ccccc2c1`: -7.76% (active); for `CC1C(=O)NC2=Nc3ccccc3C(=O)NN21` (stereo not drawn): 107% (inactive); for `CC(C)N(Cc1ccccc1)c1c(S)ssc1=S`: -2.68% (active).
For the compound `COc1cc(C2CC(c3ccc(C)cc3)=NN2C=O)ccc1OCCN(C)C` (stereo not drawn), the growth is 97.9% (inactive).
Still for that read-out and setting: the same measure for `CCN(CC)CCSc1ncnc2c1cnn2-c1ccc(S(N)(=O)=O)cc1`: 106% (inactive).

The test system of a further experiment is SK-OV-3 ovarian. The description is as above. To be noted: 10 µM unless noted.
As to `COc1cc(NC(=O)NCc2ccco2)ccc1-c1ccc(NC(=O)NCc2ccco2)cc1OC`, the growth is 69.9% (inactive).
Turning to `COc1cnc2c(c1)C(=O)c1c-2n(CCCN2CCC(O)CC2)c(=O)c2cc(F)ccc12`, the growth was -31.6% (active).
Turning to `CCOC(=O)C1=CCC(n2cc(C)c(=O)[nH]c2=O)O1` (stereo not drawn), the growth is 109% (inactive).
For the compound `CCSc1nc(Nc2ccc(S(=O)(=O)Nc3ccon3)cc2)c(C#N)c(-c2cccc(Br)c2)n1`, the growth is 99.1% (inactive).
`C[C@H]1O[C@@H](O[C@H]2[C@@H](O)C[C@H](O[C@H]3[C@@H](O)C[C@H](O[C@H]4CC[C@]5(C)C6C[C@@H](O)[C@]7(C)[C@@H](C8=CC(=O)OC8)CC[C@]7(O)C6CC[C@@H]5C4)O[C@@H]3C)O[C@@H]2C)C[C@H](O)[C@@H]1O` (stereo partly drawn): the growth is -93.3% (active).
For `Cc1ccc(NC(=O)c2sc3nc4c(cc3c2N)C(=O)CCC4)cc1`, the growth is 37.5% (inactive).
For `COc1ccc(-c2nnc3c4[nH]cnc4ncn23)c(OC)c1`, the growth was 11.4% (inactive).
Regarding `Cc1ccc(N/N=C(/C(=O)c2ccc(Cl)cc2)c2nc(C)cc(=O)[nH]2)cc1`, the growth was 116% (inactive).
Consider `Cc1ccc(/C=C/C(=O)c2ccc(F)cc2)s1`, for which the growth was 96.5% (inactive).
Regarding `CNNc1ncnc2c1cnn2-c1ccc(S(N)(=O)=O)cc1`, the growth was 115% (inactive).
Regarding `OC(c1cc(-c2cccc(Cl)c2)nc2ccccc12)C1CCCCN1` (stereo not drawn), the growth is 48.3% (inactive).
`COc1ccc2c(c1)sc1nc(-c3ccc(Br)cc3)cn12`: the growth was 117% (inactive).
Same read-out and setting: then `COc1ccccc1NC(=O)c1sc2nc3c(cc2c1N)C(=O)CCC3`, with 39% (inactive); and `N#CC(C#N)C(C#N)C#N`, with 84% (inactive).
Take `COc1ccc(C2=NN(C(C)=O)C(c3c(C)nn(-c4ccccc4)c3N3CCOCC3)C2)cc1` (stereo not drawn): the growth was 80.4% (inactive).
With `CCSc1nc(-c2ccco2)n2nc(-c3ccco3)cc2n1`, the growth was 101% (inactive).
Turning to `O=C(Nc1ccc2c(c1)C(=O)c1ccccc1-2)c1ccccc1`, the growth is 110% (inactive).
`CN(C)c1ccc(-c2nc3ncc(Br)cc3o2)cc1`: the growth was 94.8% (inactive).
Regarding `c1ccc(COc2ccc(Nc3ncnc4c3cnn4-c3ccccc3)cc2)cc1`, the growth is 108% (inactive).
As for `Cc1ccccc1NC(=O)N/C(N)=N/c1nc2ccccc2s1`, the growth is 65% (inactive).
For the compound `Cc1ccc(C2=NNC(c3sc(Cl)nc3Cl)C2)cc1` (stereo not drawn), the growth is 88.4% (inactive).
Turning to `N#Cc1ccccc1C#Cc1ccccc1C#Cc1ccc(OCCCCCCOc2ccc(C#Cc3ccccc3C#Cc3ccccc3C#N)cc2)cc1`, the growth is 111% (inactive).
For the compound `C=CCN(/C=C/CN(CC=C)CC=C)CC=C`, the growth was 103% (inactive).
For the compound `C[C@@H]1CN(c2nc3c(cc2F)c(=O)c(C(=O)O)cn3C(C)(C)C)C[C@H](C)N1`, the growth is 105% (inactive).
Turning to `CCN(CC)c1ccc(N=C2C=CC(=O)C=C2NC(C)=O)cc1`, the growth was 86.9% (inactive).
Take `COc1ccc(NS(=O)(=O)N2CCCCC2)cc1`: the growth was 99.6% (inactive).
For `COc1cc(/C=C2\CN(S(=O)(=O)c3ccc(C)cc3)C/C(=C\c3cc(CN4CCOCC4)c(O)c(OC)c3)C2=O)cc(CN2CCOCC2)c1O`, the growth is 42.6% (inactive).
For the compound `Cc1ccc(C2=Nc3c(ccc4c(C)c(C)c(=O)oc34)OC2)cc1`, the growth is 106% (inactive).
Take `NC(=O)c1cc(Cl)ccc1NC(=O)c1ccccc1-c1ccccc1`: the growth is 33.1% (inactive).
For `CC12CCC3C(=CCc4cc(O)ccc43)C1CCC2=O` (stereo not drawn), the growth was 115% (inactive).
Turning to `CCOC(=O)OCC(=O)[C@@]1(O)CC[C@H]2[C@@H]3CCC4=CC(=O)CC[C@]4(C)[C@H]3[C@@H](O)C[C@@]21C`, the growth was 68.4% (inactive).
Take `O=C1NCCc2c1noc2-c1ccccc1`: the growth was 91.3% (inactive).
With `O=C1C=CC(=O)N1c1ccccc1N1C(=O)C=CC1=O`, the growth is 103% (inactive).
In the case of `Cc1cnc2nc(-c3ccc(N(C)C)cc3)cn2c1`, the growth was 119% (inactive).
Still for that read-out and setting: the same measure for `Cc1n(Cc2ccc3ccccc3c2)c2ccccc2[n+]1Cc1ccc2ccccc2c1`: -18.4% (active); for `CC1C(=O)NC2=Nc3ccccc3C(=O)NN21` (stereo not drawn): 105% (inactive).
Consider `CC(C)N(Cc1ccccc1)c1c(S)ssc1=S`, for which the growth is 11.7% (inactive).
Turning to `COc1cc(C2CC(c3ccc(C)cc3)=NN2C=O)ccc1OCCN(C)C` (stereo not drawn), the growth was 96.2% (inactive).
Turning to `CCN(CC)CCSc1ncnc2c1cnn2-c1ccc(S(N)(=O)=O)cc1`, the growth was 108% (inactive).
